Assay outcomes (PubChem)
MEKK3 PB1 HTS – modulators (inhibitors or enhancers) of MEK5 binding to human MEKK3 PB1 domain | AID 1529 | 290,000 compounds, 1.4% hits | Q99759 | binding response (% of control), % at 10 µM | bead-based flow cytometry, Alexa488-MEK5 binding to MEKK3; actives lie on both sides; 0 = blocked by unlabeled MEK5, 100 = vehicle;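 active means binding response more than 3 SD above or below the average of its plate-row segment, actives on both sides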;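 further: Alexa488 bead fluorescence after subtracting the streptavidin-only scavenger bead signal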
Target sequence (Q99759 whole entry, looked up, the tested form may be a part): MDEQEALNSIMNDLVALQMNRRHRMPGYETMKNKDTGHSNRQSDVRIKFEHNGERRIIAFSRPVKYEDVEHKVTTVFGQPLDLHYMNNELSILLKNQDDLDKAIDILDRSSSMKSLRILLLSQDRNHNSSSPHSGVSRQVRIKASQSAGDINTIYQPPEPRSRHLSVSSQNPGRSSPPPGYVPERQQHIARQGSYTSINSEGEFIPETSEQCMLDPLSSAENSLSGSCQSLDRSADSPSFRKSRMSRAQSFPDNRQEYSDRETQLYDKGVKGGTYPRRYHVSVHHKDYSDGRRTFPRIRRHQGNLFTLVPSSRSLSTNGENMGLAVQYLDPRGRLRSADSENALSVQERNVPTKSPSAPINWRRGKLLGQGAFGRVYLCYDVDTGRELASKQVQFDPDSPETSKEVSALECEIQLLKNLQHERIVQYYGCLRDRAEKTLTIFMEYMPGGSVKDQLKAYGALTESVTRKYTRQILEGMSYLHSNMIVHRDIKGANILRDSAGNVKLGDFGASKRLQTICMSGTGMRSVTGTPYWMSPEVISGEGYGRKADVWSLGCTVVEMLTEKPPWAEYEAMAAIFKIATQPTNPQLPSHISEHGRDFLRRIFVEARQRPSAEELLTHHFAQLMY
ATG4B inh – inhibitors of human ATG4B cysteine protease; AID 504462; Q9Y4P1; 340,000 compounds, 0.51% hits; ATG4B cleavage of LC3-PLA2, NBD-HPC fluorescence, 1 h; inhibition, % at 8.33 µM; in the data active means inhibition above about 40%
UBC13 inh – inhibitors of human UBC13 polyubiquitin chain formation; P61088; TR-FRET; inhibition, % at 20 µM; 330,000 compounds, 0.47% hits; AID 485273; in the data active means inhibition above about 45%, passing the limit was not always enough
MEKK2 mut-MEK5 – signal of MEK5 binding to mutant human MEKK2 PB1 domain. AID 1530. percent response, % at 10 µM. bead flow cytometry, Alexa488-MEK5 binding to MEKK2 mutant. 290,000 compounds, 0.35% hits; in the data active means percent response above about 24%, passing the limit was not always enough
PREPL inh – inhibitors of human prolyl oligopeptidase-like enzyme PREPL; 320,000 compounds, 0.68% hits; inhibition, % at 5.96 µM; Q4J6C6; AID 2751; recombinant PREPL, fluorescence polarization activity-based probe; in the data active means inhibition above about 43%;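 further: 0% = enzyme with DMSO and 100% = wells lacking enzyme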
MEKK2wt PB1 HTS – raises or lowers MEK5 binding to wildtype human MEKK2 PB1 domain; Q9Y2U5; bead flow cytometry, Alexa488-MEK5 binding to MEKK2 WT; actives lie on both sides; binding response (% of control), % at 10 µM; 290,000 compounds, 1.1% hits; AID 1531; in the data active means binding response below about 67% or above about 130%
MEKK2wt confirm – raises or lowers MEK5 binding to wildtype human MEKK2, retest; shares compounds with MEKK3 PB1 HTS; bead flow cytometry, Alexa488-MEK5 binding to MEKK2 WT; actives lie on both sides; binding response (% of control), % at 10 µM; 5,900 compounds, 2.4% hits; in the data active means binding response below about 16% or above about 210%; inactive means in between
MEKK2mut confirm – signal of MEK5 binding to mutant human MEKK2, retest; 5,900 compounds, 2% hits; bead flow cytometry, Alexa488-MEK5 binding to MEKK2 mutant; percent response, % at 10 µM; shares compounds with MEKK3 PB1 HTS; AID 1893; in the data active means percent response mostly above about 71%, no sharp cut-off; inactive means mostly below about 38%;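 further: higher means compound restores mutant binding toward wildtype level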
MEKK3 confirm – confirmation of inhibitors of MEK5 binding to human MEKK3; bead flow cytometry, Alexa488-MEK5 binding to MEKK3; active compounds read low; binding response (% of control), % at 10 µM; 5,900 compounds, 1.8% hits; shares compounds with MEKK3 PB1 HTS; AID 1894;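 active means binding response below 72% of control, or above a set upper limit, though filed actives all read lower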;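 further: 100% = DMSO only wells and 0% = binding blocked by excess unlabeled MEK5; lower values mean stronger disruption of MEK5 binding to MEKK3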
Starred values were filed as active, the others as inactive; ? = inconclusive; / = no result given; [ ] = another dose, or the depositor's remark. This is a sample that favours compounds with a hit; in the whole collection about 3.1% have one here.

SMILES	MEKK3 PB1 HTS	ATG4B inh	UBC13 inh	MEKK2 mut-MEK5	PREPL inh	MEKK2wt PB1 HTS	MEKK2wt confirm	MEKK2mut confirm	MEKK3 confirm
CNS(=O)(=O)c1cc(-c2nnc(Nc3ccc(NC(C)=O)cc3)c3ccccc23)ccc1C	100	-11	-4	0	23	99	/	/	/
CCCCOc1cc(NCc2ccccc2)c2ncn(C(C)C)c2c1	/	20	26	/	29	/	/	/	/
Cc1ccc(C23CCC(=O)N2C(C(=O)O)CS3)c(C)c1 (stereo unspecified)	103	5	-1	0	-2	102	/	/	/
Cc1cccn2c(=O)c(/C=C(\C#N)C(=O)NC3CCS(=O)(=O)C3)c(N3CCC(C)CC3)nc12 (stereo unspecified)	131*	3	-4	-1	-5	104	102	-1	105
COC(=O)c1ccc(/C=C(\C#N)c2ccccn2)cc1	2.0*[inhibitor]	2	-10	-47	-4	1.0*[inhibitor]	89	-34	87
C#CCOCCOCCOCCNc1nc(N2CCN(C(=O)[C@H]([C@@H](C)CC)n3cc(CCCN=C(N)N)nn3)CC2)nc(N2CCN(C(=O)[C@H]([C@@H](C)CC)n3cc(CCCN=C(N)N)nn3)CC2)n1	110	/	25	18	/	164*	175	40	102
O=C(COC(=O)c1ccccc1)Nc1ccccc1Br	46*[inhibitor]	-2	7	-16	2	54*[inhibitor]	41	-29	85
Cc1nn(-c2ccc(F)cc2)c2sc(C(=O)O)cc12	2.0*[inhibitor]	-5	-4	-29	5	-1.0*[inhibitor]	93	-5	99
COc1cccc2c1oc1c(SCc3nc4ccccc4[nH]3)nc(C)nc12	/	-13	3	/	-26	/	/	/	/
COc1cccc(N(CC(=O)NCCSCc2ccc(Cl)cc2)S(C)(=O)=O)c1	101	-7	4	0	-2	100	/	/	/
CC(c1nccs1)N(C)C(=O)CCc1nnc(CCc2ccccc2)o1 (stereo unspecified)	93	13	8	-12	7	88	/	/	/
C=CCNC(=O)CN(c1ccc(OC)cc1OC)S(C)(=O)=O	127*	-5	-5	7	0	123	98	-2	100
O=C1NC(=O)C2C3c4ccccc4C(c4ccccc43)C12 (stereo unspecified)	70*[inhibitor]	-5	-15	-38	-1	77	99	-3	103
CC(=O)Nc1ccc(S(=O)(=O)NC(CSc2ccc(C(=O)O)cc2[N+](=O)[O-])C(=O)O)cc1 (stereo unspecified)	101	-2	2	2	-5	99	/	/	/
N#C/C(=C\c1ccccc1OCc1ccc(C(=O)O)cc1)c1ccccc1	50*[inhibitor]	28	-12	-14	0	55	110	2	100
CC(=O)Nc1ccc(OCC(O)Cn2c3ccccc3c3ccccc32)cc1 (stereo unspecified)	176*	2	6	2	16	120	-6.0*[inhibitor]	-3	84
CNC(=S)Nc1ccc(OC)c(OC)c1	2.0*[inhibitor]	-12	-4	-21	-1	3.0*[inhibitor]	100	3	104
COCCN(C(=S)Nc1cccc(OC)c1)C1CCN(C(C)C)CC1	137*	-5	5	0	9	108	106	6	101
O=C(NCc1ccc(N2CCCC2=O)cc1)Nc1ccccc1	103	-14	5	3	4	103	/	/	/
CN(C)c1ccc(/C=C2\SC(=S)N(Nc3ncc(C(F)(F)F)cc3Cl)C2=O)cc1	97	0	-282	309*	-22	305*	34	-35	56*
COc1cccc(C2CC(=O)Nc3cc4c(cc32)CCC4)c1 (stereo unspecified)	100	-5	-4	0	12	105	/	/	/
CCOC(=O)C(NC(=O)Nc1ccc(Cl)cn1)(Oc1ccccc1)C(F)(F)F (stereo unspecified)	153*	-1	2	4	-4	104	105	4	104
COc1ccc(OC)c(Nc2c3c(nc4ccccc24)CCC3)c1	103	1	-2	-1	18	107	/	/	/
CC(CNC(=O)CN1C(=O)NC2(CCOc3ccccc32)C1=O)c1ccccc1 (stereo unspecified)	/	-4	2	/	2	/	/	/	/
CCOC(=O)CNC(=O)c1ccc(Br)s1	104	-7	4	3	9	107	/	/	/
SMILES	MEKK3 PB1 HTS	ATG4B inh	UBC13 inh	MEKK2 mut-MEK5	PREPL inh	MEKK2wt PB1 HTS	MEKK2wt confirm	MEKK2mut confirm	MEKK3 confirm
CC1CCN(CCCNC(=O)c2ccc(Cn3c(=S)[nH]c4ccc(Br)cc4c3=O)cc2)CC1	103	/	?	38	18	166*	190	50	108
CCn1c(N2CCN(S(=O)(=O)c3ccccc3C(F)(F)F)CC2)nc2ccccc21	2.0*[inhibitor]	21	15	-14	-2	2.0*[inhibitor]	103	2	101
N=C(N)SCc1cn(-c2ccccc2)nc1-c1ccc(Br)cc1	115	27	/	107*	/	256*	265*	105*	113
CCN(CC)S(=O)(=O)c1cc(C(=O)OCC(=O)Nc2cccc(C)c2C)ccc1F	129*	-2	-2	0	12	103	94	1	100
CCOC(=O)N1CCN(c2c(N3CCN(c4cccc(C)c4C)CC3)c(=O)c2=O)CC1	107	1	/	11	/	104	/	/	/
CCN(C(=O)CN1CCCCC1)C1(C)C(=O)c2ccccc2C1=O	140*	-2	-1	1	2	109	101	1	100
CC1CC(C)CN(CCCNC(=O)C2CCN(S(=O)(=O)N3CCCCC3)CC2)C1 (stereo unspecified)	123*	-4	7	10	15	118	109	15	108
COc1ccccc1N1CCN(C2CCN(S(=O)(=O)c3ccc4ccccc4c3)CC2)CC1	103	8	4	3	7	145*	118	1	92
Nc1ccc(S(=O)(=O)Nc2nccs2)cc1N=Nc1ccccc1[N+](=O)[O-]	/	39	/	/	/	/	/	/	/
CCS(=O)(=O)Nc1cccc(C2=NN(S(C)(=O)=O)C(c3ccccc3)C2)c1 (stereo unspecified)	18*[inhibitor]	-5	5	54*	-2	86	72	-19	73
Cn1c(=NC(=O)COc2ccccc2)sc2ccccc21	74*[inhibitor]	-6	0	-3	-3	85	98	2	99
CCOC(=O)C(Cc1c[nH]c2cc([N+](=O)[O-])ccc12)(NC(C)=O)C(=O)OCC	/	-4	/	/	/	/	/	/	/
CCCN1CCC(=O)N(CCSc2ccccc2)CC1	101	3	-1	1	7	106	/	/	/
C#CCOCCOCCOCCNc1nc(N2CCN(C(=O)[C@H]([C@@H](C)CC)n3cc(CCC(=O)O)nn3)CC2)nc(N2CCN(C(=O)[C@H](CCCCN)n3cc(CCCC)nn3)CC2)n1	/	-2	/	/	/	/	/	/	/
